This is a sample that favours compounds with a hit; in the whole collection about 2.4% have one here.
S1P3 antagonist: S1P3 receptor antagonists, primary screen, cell-based. Sphingosine 1-phosphate receptor 3 (Homo sapiens), Q99500. CHO S1P3 NFAT-BLA reporter, FRET fluorescence, antagonist mode. inhibition, % at 4.98 µM. 0.27% of 170,000 active;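 active means inhibition above the plate cutoff, the mean inhibition of test wells on that plate plus 3 SD, cut at about 28% in these data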;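 further: cells challenged with S1P at its EC80 of 0.8 µM; blue over green emission ratio from cleaved BLA substrate after 4 h stimulation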
Target sequence (Q99500 whole entry, looked up): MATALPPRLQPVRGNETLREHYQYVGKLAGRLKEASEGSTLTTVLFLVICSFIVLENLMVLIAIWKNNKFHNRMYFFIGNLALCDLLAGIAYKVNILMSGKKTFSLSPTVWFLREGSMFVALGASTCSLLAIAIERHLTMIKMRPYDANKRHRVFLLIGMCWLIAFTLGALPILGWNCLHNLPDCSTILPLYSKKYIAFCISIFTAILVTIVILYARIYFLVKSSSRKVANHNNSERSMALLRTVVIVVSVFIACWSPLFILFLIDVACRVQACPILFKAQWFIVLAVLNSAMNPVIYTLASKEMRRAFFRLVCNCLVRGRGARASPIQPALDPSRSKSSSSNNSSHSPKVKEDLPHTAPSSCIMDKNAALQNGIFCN
EP2 mod: EP2 receptor modulators, cAMP readout, primary screen, cell-based, HTRF cAMP, PGE2 stimulation; Prostaglandin E2 receptor EP2 subtype (Homo sapiens), P43116; EP2-expressing cells, cAMP HTRF FRET, PGE2 co-stimulation; induction, % at 25 µM; 0.83% of 260,000 active; AID 940, 2007;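 active means compounds whose cAMP rise, as percent of the full-agonist control response, exceeds 60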;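 further: rat C6 glioma line stably carrying human EP2 under a CMV promoter; the protocol text gives 20 µM as final concentration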
S1P4 antag: S1P4 receptor antagonists, primary screen, cell-based; inhibition, % at 4.98 µM; Sphingosine 1-phosphate receptor 4 (Homo sapiens), O95977; 0.26% of 220,000 active; AID 1510, 2009; S1P4-expressing cells, antagonist mode, reporter read-out; in the data active means inhibition above about 29%
Insulin prom inh: inhibitors of insulin promoter-driven GFP, primary screen, imaging, TRM-6 cells (human fetal islet line), eGFP reporter, cell count | reporter expression induced with tamoxifen | inhibition, % at 2 µM | 0.9% of 130,000 active;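 active means inhibition above the mean plus 3 SD, with well images judged a real hit on visual review, cut at about 60% in these data, passing the limit was not always enough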
PGE2 EP2 inh: human EP2 receptor antagonists, primary screen, TR-FRET cAMP, C6 glioma cells. C6 glioma cells expressing human EP2; cells stimulated with saturating PGE2. inhibition, % at 25 µM. 0.52% of 260,000 active. AID 1422, 2008;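 active means percent inhibition above 40 after rounding to a whole number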;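 further: rat C6 glioma host cells with rolipram phosphodiesterase inhibitor present; the protocol text gives 20 µM as final concentration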
S1P4 agonist: S1P4 receptor agonists, primary screen, cell-based. S1P4-expressing cell line, agonist reporter assay. Sphingosine 1-phosphate receptor 4 (Homo sapiens), O95977. activation, % at 4.98 µM. AID 1509, 2009. 0.35% of 220,000 active; in the data active means activation above about 11%
Numbers stand for hits; n = inactive; x = not tested or not shown; ! = not active in a repeat.

SMILES	S1P3 antagonist	EP2 mod	S1P4 antag	Insulin prom inh	PGE2 EP2 inh	S1P4 agonist
CCC(N)C(O)c1ccc(O)c(O)c1 (stereo not given)	x	74.2	x	x	n	x
CCCN1CCc2cccc3c2[C@H]1Cc1ccc(O)c(O)c1-3	x	n	x	x	43!	x
FC(F)(F)c1nc2ccc(SSc3ccc4nc(C(F)(F)F)[nH]c4c3)cc2[nH]1	x	n	x	x	78.9	x
CC(=O)O[C@H]1[C@@H]2[C@@H](OC(=O)Cc3ccccc3)[C@@H](C)C[C@]2(OC(C)=O)C(=O)/C(C)=C/[C@H]2[C@H](CC[C@@]13CO3)C2(C)C	x	n	x	x	n	x
Cc1c(C(c2ccc(F)cc2)c2c(O)c3ccccc3oc2=O)c(=O)n(-c2ccccc2)n1C (stereo not given)	n	n	n	n	n	n
COc1cccc(CNC(=O)CN2C3CCC2CC(O)(c2ccco2)C3)c1 (stereo not given)	x	n	x	x	x	x
O=c1c2ccccc2[se]n1-c1ccccc1	n	n	n	n	47!	n
C[C@]12CC[C@H](O[C@@H]3O[C@H](CO)[C@@H](O)[C@H](O)[C@H]3O)C[C@@H]1CC[C@@H]1[C@@H]2CC[C@]2(C)[C@@H](C3=CCOC3=O)CC[C@@]12O	x	n	x	x	53.1	x
CN(C)CCN(C(=O)Cc1ccc2c(c1)CCC2)C1CCN(C)CC1	x	n	x	x	n	x
O=C1CC2(CCNCC2)Oc2ccc(F)cc21	x	n	x	x	n	x
COC(=O)[C@@H]1c2cc3c(c(O)c2[C@@H](O)C[C@]1(C)O)C(=O)c1c(O)cc2c(c1C3=O)O[C@H]1O[C@]2(C)[C@@H](O)[C@H](N(C)C)[C@H]1O	x	n	x	x	49	x
O=C1N[C@]2(CN3CCC2CC3)C(=O)N1CN(Cc1ccccc1)c1ccccc1	x	n	x	x	53.5	x
CCOC(=O)c1c(C)n(Cc2ccco2)c2ccc(OC)cc12	n	63.8	n	n	n	n
Nc1nc2c(c(=S)[nH]1)[n]([Hg][c]1cc([N+](=O)[O-])ccc1O)c[n+]2[C@H]1O[C@H](CO)[C@@H](O)[C@@H]1O	x	n	x	x	60.0	x
O=C(C1CC(=O)N(C2CCCCCCC2)C1)N1CCC2(CC1)OCCO2 (stereo not given)	x	n	n	74.3	n	n
CC12CN3CC(C)(CN(C1)C3c1cccnc1)C2 (stereo not given)	x	n	x	x	n	x
O=C1NC(=O)C(=Cc2ccc(Br)s2)C(=O)N1	x	n	x	x	115.2	x
Cn1ccnc1C1(O)CC2CCC(C1)N2CC(=O)Nc1ccc(N2CCCCC2)cc1 (stereo not given)	x	n	x	x	x	x
O=C1NC(=O)N(c2ccc3c(c2)OCO3)C(=O)/C1=C/c1cccs1	n	n	n	n	92	n
CCC1CCCCN1C(=O)CN1C2CCC1CC(O)(c1nccn1C)C2 (stereo not given)	x	n	x	x	x	x
CC/C(CC(c1ccccc1)c1c(O)c2ccccc2oc1=O)=N\NC(N)=S (stereo not given)	n	n	n	n	n	n
CC(C)c1ccc(C(c2c(O)c3ccccc3oc2=O)c2c(O)c3ccccc3oc2=O)cc1	x	n	x	x	69.7	x
C=CCN1C(=O)CN=C(c2ccc(F)cc2)c2c1sc1c2CCCC1	x	65	x	x	n	x
COc1cccc(CN2CCN(C(=O)Cc3ccccn3)[C@@H](C)C2)c1	x	n	x	x	x	x
COc1ccc(C(c2c(O)c3ccccc3oc2=O)c2c(C)n(C)n(-c3ccccc3)c2=O)cc1 (stereo not given)	n	n	n	64.3	n	n
SMILES	S1P3 antagonist	EP2 mod	S1P4 antag	Insulin prom inh	PGE2 EP2 inh	S1P4 agonist
COc1ccc(C)cc1CN1C2CCC1CC(O)(c1ccccc1F)C2 (stereo not given)	x	n	x	x	n	x
CN(C)CCN(Cc1ccc(F)cc1)C(=O)Cc1nn(C)c(=O)c2ccccc12	x	n	x	x	n	x
CN1C(=O)/C(=C/C=C/c2ccco2)C(=O)NC1=S	n	n	n	x	n	n
O=C(O)C[C@@H]1OCC=C2CN3CC[C@]45c6ccccc6N[C@H]4[C@H]1[C@H]2C[C@H]35	x	n	x	x	50.9	x
CCCSc1ncc(CN2C3CCC2CC(O)(c2ccc(OC)cc2)C3)cn1 (stereo not given)	x	n	x	x	n	x
CSc1ncc(CN2C3CCC2CC(O)(c2ccccc2F)C3)cn1 (stereo not given)	x	n	x	x	n	x
N=C(N)SCc1ccc(Cl)c2ccccc12 (tested in a mixture with another compound)	x	n	x	x	61	x
Cc1ccc(N2C(=O)NC(=O)/C(=C\C=C\c3ccco3)C2=O)cc1C	n	n	n	n	88	n
COC(=O)c1c(C)n(Cc2ccco2)c2ccc(O)cc12	x	n	n	n	n	n
C#CCOc1cccc(CN2C3CCC2CC(O)(c2ccc(F)cc2)C3)c1 (stereo not given)	x	n	x	x	n	x
COc1ccc(OCC(=O)N2CCN(C3CCCCCC3)CC2)cc1	x	n	x	x	n	x
CC1(C)[C@@H]2CC[C@@]1(C)CN(CCC[N+](C)(C)C)C2	x	n	x	x	41	x
CN1CSC(=S)N(C)C1	x	n	n	67.9	n	n
O=c1c2ccccc2nc(-c2ccccc2)n1-c1ccccc1	n	n	n	x	n	n
C[N+]1(C)C2CC(OC(=O)[C@H](CO)c3ccccc3)CC1C1OC12 (stereo not given in full)	x	n	x	x	n	x
O=C1NC(=O)C(=Cc2ccc(N3CCOCC3)cc2)C(=O)N1	n	n	n	x	n	n
COc1ccc2c(c1)c(C(=O)O)c(C)n2CC(C)C	x	n	n	n	n	n
CCc1nc2ccccc2c(=O)n1-c1ccccc1[N+](=O)[O-]	n	n	n	x	49.0	n
COc1cc(O)c(C(=O)O)c(-c2cc(O)c(O)cc2C)c1	x	n	x	x	76.6	x
CC1OC(=O)[C@@H](C(C)C)NC(=O)C(C(C)C)OC(=O)[C@H](C(C)C)NC(=O)C(C)OC(=O)[C@@H](C(C)C)NC(=O)C(C(C)C)OC(=O)[C@H](C(C)C)NC(=O)C(C)OC(=O)[C@@H](C(C)C)NC(=O)C(C(C)C)OC(=O)[C@H](C(C)C)NC1=O (stereo not given in full)	x	n	x	x	n	x
C[C@H]1CC[C@]2(NC1)O[C@H]1C[C@H]3[C@H]4CC=C5C[C@@H](O)CC[C@]5(C)[C@@H]4CC[C@]3(C)[C@H]1[C@@H]2C	x	n	x	x	57.7	x
COc1ccc(C(=O)CN2CCOCC2)cc1F	x	n	n	81.8	n	n

Source: PubChem (several laboratories)
